According to PubChem BioAssay (EPA / NIEHS):
Several values for one entry are separate records, joined by “and”; a condition that tells them apart may be missing. Equal values may be shown once. Records with an inconclusive call do not appear. Activity calls are given as the source filed them. How the source made its calls: active means hit-call score of the fitted dose curve at least 0.9, where 1 is the maximum; inconclusive means response in the unintended direction; inactive means score below 0.9.

Each compound was assayed against Retinoic acid receptor RXR-alpha (Homo sapiens) (UniProt P19793) (assay: ATG_RXRa_TRANS: Attagene TRANS-FACTORIAL HepG2 Assay for human Retinoid X Receptor alpha (RXRa) (AID 2283012)).
Sequence of Retinoic acid receptor RXR-alpha (Homo sapiens) (P19793 whole entry, looked up, the tested form may be a part): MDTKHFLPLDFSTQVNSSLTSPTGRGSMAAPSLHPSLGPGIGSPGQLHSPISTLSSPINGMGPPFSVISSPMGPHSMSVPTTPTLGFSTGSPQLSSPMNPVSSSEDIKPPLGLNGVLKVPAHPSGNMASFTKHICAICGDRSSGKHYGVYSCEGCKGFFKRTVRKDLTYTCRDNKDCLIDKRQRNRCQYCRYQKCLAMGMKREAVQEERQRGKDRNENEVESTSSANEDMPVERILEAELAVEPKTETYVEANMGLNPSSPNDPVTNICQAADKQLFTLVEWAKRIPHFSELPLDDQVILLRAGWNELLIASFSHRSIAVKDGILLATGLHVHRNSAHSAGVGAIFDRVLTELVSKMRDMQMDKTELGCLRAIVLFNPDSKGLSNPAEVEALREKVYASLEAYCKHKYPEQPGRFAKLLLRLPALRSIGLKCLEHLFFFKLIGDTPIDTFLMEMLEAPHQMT
Procedure, shortened: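 Measures exogenous chimeric NR-GAL4 activity in transfected HepG2 liver cells after 24 h of dosing. Induced reporter mRNA was detected by RT-PCR with capillary electrophoresis, and gain of signal was analysed against DMSO.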

Structure (SMILES) | outcome | AC50
O=C(CC(=O)C(F)(F)C(F)(F)C(F)(F)F)c1cccs1 | inactive | –
Cc1[nH]nc2c1N=C(c1ccccc1Cl)c1cc([N+](=O)[O-])ccc1N2 | inactive | –
CC(C)[C@@H]1CC[C@@H](C)C[C@H]1O | inactive | –
CCc1ccccc1O | inactive | –
O=C1c2ccc(O)c(O)c2C(=O)c2c(O)ccc(O)c21 | inactive | –
CCCCCC(C)OC(=O)COc1ccc(Cl)c2cccnc12 (stereo not drawn) | inactive | –
O=C1Cc2ccccc2N1c1c(Cl)cccc1Cl | inactive | –
CC1=CC(=O)c2ccccc2C1=O | inactive | –
CCOC=C(C(=O)OCC)C(=O)OCC | inactive | –
CCCCCCOC(=O)c1ccc(O)cc1 | inactive | –
C=CCOCC(CO)(CO)CO | inactive | –
Cc1ccccc1C(OCCN(C)C)c1ccccc1 (stereo not drawn) | inactive | –
O=S(=O)(O)c1ccccc1 | inactive | –
CCOC(OCC)C(=O)c1ccccc1 | inactive | –
C[N+](C)(CCCNS(=O)(=O)CCC(F)(F)C(F)(F)C(F)(F)C(F)(F)C(F)(F)C(F)(F)F)CC(=O)[O-] | inactive | –
CCCCCCCCCCCC(=O)O | inactive | –
O=C(NCc1ncc(C(F)(F)F)cc1Cl)c1c(Cl)cccc1Cl | inactive | –
CC1COCc2cc3c(cc21)C(C)(C)C(C)C3(C)C (stereo not drawn) | inactive | –
Cc1cc(=O)oc2cc(O)ccc12 | inactive | –
CC(=O)Nc1ccc(S(N)(=O)=O)cc1 | inactive | –
Cc1cc(C(C)(C)C)c(O)c(C(C)(C)C)c1 | – | 15.6 µM (active) and 865 nM (active)
O=S(=O)(O)c1ccc2cc(O)ccc2c1 | inactive | –
CCOC(=O)CN[C@@H](C(=O)N1CC[C@H]1C(=O)NCc1ccc(/C(N)=N/O)cc1)C1CCCCC1 | inactive | –
